From PubChem BioAssay
Calls of active or inactive are those of the source.

What was measured:
Albumin (Bos taurus) = Albumin (Bos taurus) (UniProt P02769); assay: bovine serum albumin binders on microarray, profiling panel, artefact control for SMM control protein annotation, biochemical, small-molecule microarray, Alexa647 label, 635/667 nm fluorescence (AID 1118); details: BSA-A647 binding, fluorescence 635 nm, higher = more signal;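 also: score merges 667 nm emission intensity and signal-to-noise per printed compound spot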
[1] = small-molecule microarray binders of probe aXIP, primary screen, biochemical, NeuroSMM set, 635/667 nm fluorescence (AID 1119); details: higher = more signal, called active from +8 up or from −8 down;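 also: probe is the protein aXip251-270 applied at 1 µg/mL to compound-printed slides; binding of probe to printed compounds measured as 667 nm fluorescence plus signal to noise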
[2] = small-molecule binders of probe aNOTCH3, primary screen, biochemical, small-molecule microarray, 635/667 nm fluorescence (AID 1120); details: higher = more signal;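 also: probe is a biotin-tagged antibody raised against NOTCH3 rather than NOTCH3 protein; score merges spot fluorescence near 667 nm with spot signal to noise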
[3] = small-molecule binders of probe aNOTCH2, primary screen, biochemical, small-molecule microarray, 635/667 nm fluorescence (AID 1121); details: higher = more signal;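 also: score merges feature fluorescence read at 667 nm with its signal to noise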
[4] = target: Carbonic anhydrase 2 (Homo sapiens) (UniProt P00918); assay: CAII small-molecule binders, profiling panel, biochemical, small-molecule microarray, Alexa647-labelled CAII (AID 1122); details: CAII-A647 binding fluorescence, higher = more signal
[5] = COS7 lysate on small-molecule microarray, probe aHis, 635 nm (AID 1123); details: COS7 cell lysate, fluorescence, higher = more signal;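 also: z-score combines 667nm fluorescence intensity with signal-to-noise per printed compound spot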
[6] = compound binding in COS7 lysate, probe aLAP1, primary screen, cell lysate, small-molecule microarray (AID 1124); details: probe aLAP1, fluorescence, higher = more signal;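 also: lysate comes from COS7 cells expressing LAP1 and is applied at 0.3 µg/mL; score merges spot fluorescence near 667 nm with signal-to-noise over triplicate slides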
Sam68 (KHDRBS1) = assay: Sam68 small-molecule binders, primary screen, biochemical, small-molecule microarray, 635 nm fluorescence (AID 1125); details: small-molecule microarray binding, higher = more signal;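 also: score merges 667 nm channel intensity with signal to noise over triplicate slides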
[7] = tested on: Chordin-like protein 2 (CHRDL2); assay: CHRDL2 small-molecule binders, primary screen, biochemical, small-molecule microarray, 635 nm fluorescence (AID 1126); details: small-molecule microarray binding, fluorescence 635 nm; higher = more signal;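 also: printed compound slides probed with Chrdl2 protein at 4 µg/mL for 1 h at 4 C; score merges 667 nm emission intensity with signal to noise over three replicate slides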
[8] = target: Concanavalin-A (Canavalia ensiformis) (UniProt P02866); assay: ConA small-molecule binders, primary screen, artefact control for SMM control protein annotation, biochemical, small-molecule microarray, Alexa647 label, 635 nm (AID 1127); details: ConA-A647 binding fluorescence, higher = more signal;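 also: z combines 667 nm emission intensity with signal-to-noise across three replicate slides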
[9] = anti-His antibody binders, primary screen, artefact control for SMM control protein annotation, biochemical, small-molecule microarray, 635 nm fluorescence (AID 1128); details: anti-His Alexa647 antibody binding, higher = more signal;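 also: score merges feature fluorescence with signal-to-noise for each printed compound spot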
[10] = tested on: Human papillomavirus type 1a E7 protein (residues 1-88); assay: HPV1a E7 small-molecule binders, primary screen, biochemical, small-molecule microarray, residues 1-88, 635 nm (AID 1129); details: small-molecule microarray binding, fluorescence 635 nm; higher = more signal
[11] = target: Focal adhesion kinase 1 (Homo sapiens) (UniProt Q05397); assay: small-molecule microarray binders of FAK, primary screen, biochemical, 635/667 nm fluorescence, BSA, DTT (AID 1130); details: PTK2 binding, 635 nm fluorescence, higher = more signal;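 also: composite of spot emission at 667 nm and signal to noise over triplicate slides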
[12] = tested on: Fibrinogen (Alexa647-labelled); assay: fibrinogen binders on compound microarrays, profiling panel, artefact control for SMM control-protein annotation, biochemical, small-molecule microarray, 635/667 nm fluorescence (AID 1131); details: fibrinogen-A647 binding fluorescence, higher = more signal;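 also: z-score merges 667 nm fluorescence with per-spot signal-to-noise over triplicate slides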
[13] = target: Follistatin (Homo sapiens) (UniProt P19883); assay: follistatin binders on small-molecule microarrays, primary screen, biochemical, small-molecule microarray, 635/667 nm fluorescence (AID 1132); details: FST binding, 635 nm fluorescence, higher = more signal
[14] = target: Fibroblast growth factor 2 (Homo sapiens) (UniProt P09038); assay: FGF2 binders on small-molecule microarrays, primary screen, biochemical, small-molecule microarray, 635/667 nm fluorescence (AID 1133); details: small-molecule microarray binding, FGF2, fluorescence 635/667; higher = more signal
[15] = mitochondrial membrane potential change in A549 cells, profiling panel, cell-based, JC-1 fluorescence, basal, 24 h, 100 nL (AID 1138); details: higher = more signal;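 also: A549 lung adenocarcinoma cells under basal conditions with no added stimulus; test concentration not given here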
Lefty1 = Lefty1 binders on small-molecule microarrays, primary screen, biochemical, small-molecule microarray, 635/667 nm fluorescence (AID 1139); details: small-molecule microarray binding, fluorescence 635/667; higher = more signal
[16] = tested on: wheat germ agglutinin (Triticum aestivum), Alexa647-labelled; assay: wheat germ agglutinin binders on compound microarrays, profiling panel, artefact control for SMM control-protein annotation, biochemical, small-molecule microarray, 635/667 nm fluorescence (AID 1140); details: WGA-A647 binding, 635 nm fluorescence, higher = more signal;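 also: score merges 667 nm feature emission with signal to noise over triplicate slides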
[17] = target: Luciferin 4-monooxygenase (Photinus pyralis) (UniProt P08659); assay: firefly luciferase enzyme inhibitors, primary screen, biochemical, luminescence, purified enzyme, 2006 set (AID 1141); details: SteadyGlo luminescence, 30 min, higher = more signal, called active from +8 up or from −8 down;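 also: cell-free assay with purified firefly luciferase at 100 ng per well in PBS; test concentration not given here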
Chain of Luciferin 4-monooxygenase (Photinus pyralis) (P08659 whole entry, looked up): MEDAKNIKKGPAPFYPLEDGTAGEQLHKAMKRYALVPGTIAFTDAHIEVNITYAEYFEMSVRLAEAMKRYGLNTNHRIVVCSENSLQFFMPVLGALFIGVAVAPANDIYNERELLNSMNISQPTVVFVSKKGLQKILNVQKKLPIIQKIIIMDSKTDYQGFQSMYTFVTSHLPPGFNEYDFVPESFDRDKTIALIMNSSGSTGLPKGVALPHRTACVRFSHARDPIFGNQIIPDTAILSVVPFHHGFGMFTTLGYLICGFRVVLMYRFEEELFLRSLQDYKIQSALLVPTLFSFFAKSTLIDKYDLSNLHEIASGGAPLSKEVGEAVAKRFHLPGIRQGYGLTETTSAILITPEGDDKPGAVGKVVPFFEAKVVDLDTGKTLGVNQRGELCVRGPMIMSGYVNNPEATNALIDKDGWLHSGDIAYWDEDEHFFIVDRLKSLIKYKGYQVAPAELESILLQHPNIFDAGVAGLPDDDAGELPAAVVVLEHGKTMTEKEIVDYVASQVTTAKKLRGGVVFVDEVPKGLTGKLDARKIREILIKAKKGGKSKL

Chain of Concanavalin-A (Canavalia ensiformis) (P02866 whole entry, looked up): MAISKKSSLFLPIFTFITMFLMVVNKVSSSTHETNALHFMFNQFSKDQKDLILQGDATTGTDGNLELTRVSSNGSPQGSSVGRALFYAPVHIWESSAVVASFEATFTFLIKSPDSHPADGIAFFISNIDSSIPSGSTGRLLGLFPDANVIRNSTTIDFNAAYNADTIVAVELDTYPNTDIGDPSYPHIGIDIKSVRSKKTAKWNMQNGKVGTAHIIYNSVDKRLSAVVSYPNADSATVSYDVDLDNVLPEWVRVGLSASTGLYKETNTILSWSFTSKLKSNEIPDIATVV
Chain of Albumin (Bos taurus) (P02769 whole entry, looked up): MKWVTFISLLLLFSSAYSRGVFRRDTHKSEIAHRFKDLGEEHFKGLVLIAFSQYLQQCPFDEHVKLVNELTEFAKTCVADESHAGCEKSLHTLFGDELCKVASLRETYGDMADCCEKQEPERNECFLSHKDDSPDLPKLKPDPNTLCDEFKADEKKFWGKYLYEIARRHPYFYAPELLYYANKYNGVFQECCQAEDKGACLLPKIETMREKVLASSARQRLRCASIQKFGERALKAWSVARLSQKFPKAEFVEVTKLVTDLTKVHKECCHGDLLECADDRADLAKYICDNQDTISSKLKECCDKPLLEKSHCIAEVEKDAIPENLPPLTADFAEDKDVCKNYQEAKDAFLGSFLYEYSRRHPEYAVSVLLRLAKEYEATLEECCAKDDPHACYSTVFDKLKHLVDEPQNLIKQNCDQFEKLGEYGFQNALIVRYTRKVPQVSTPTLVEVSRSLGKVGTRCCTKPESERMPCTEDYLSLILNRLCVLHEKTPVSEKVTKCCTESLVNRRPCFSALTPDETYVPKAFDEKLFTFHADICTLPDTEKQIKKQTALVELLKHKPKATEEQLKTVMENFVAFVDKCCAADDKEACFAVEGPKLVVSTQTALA
Chain of Focal adhesion kinase 1 (Homo sapiens) (Q05397 whole entry, looked up): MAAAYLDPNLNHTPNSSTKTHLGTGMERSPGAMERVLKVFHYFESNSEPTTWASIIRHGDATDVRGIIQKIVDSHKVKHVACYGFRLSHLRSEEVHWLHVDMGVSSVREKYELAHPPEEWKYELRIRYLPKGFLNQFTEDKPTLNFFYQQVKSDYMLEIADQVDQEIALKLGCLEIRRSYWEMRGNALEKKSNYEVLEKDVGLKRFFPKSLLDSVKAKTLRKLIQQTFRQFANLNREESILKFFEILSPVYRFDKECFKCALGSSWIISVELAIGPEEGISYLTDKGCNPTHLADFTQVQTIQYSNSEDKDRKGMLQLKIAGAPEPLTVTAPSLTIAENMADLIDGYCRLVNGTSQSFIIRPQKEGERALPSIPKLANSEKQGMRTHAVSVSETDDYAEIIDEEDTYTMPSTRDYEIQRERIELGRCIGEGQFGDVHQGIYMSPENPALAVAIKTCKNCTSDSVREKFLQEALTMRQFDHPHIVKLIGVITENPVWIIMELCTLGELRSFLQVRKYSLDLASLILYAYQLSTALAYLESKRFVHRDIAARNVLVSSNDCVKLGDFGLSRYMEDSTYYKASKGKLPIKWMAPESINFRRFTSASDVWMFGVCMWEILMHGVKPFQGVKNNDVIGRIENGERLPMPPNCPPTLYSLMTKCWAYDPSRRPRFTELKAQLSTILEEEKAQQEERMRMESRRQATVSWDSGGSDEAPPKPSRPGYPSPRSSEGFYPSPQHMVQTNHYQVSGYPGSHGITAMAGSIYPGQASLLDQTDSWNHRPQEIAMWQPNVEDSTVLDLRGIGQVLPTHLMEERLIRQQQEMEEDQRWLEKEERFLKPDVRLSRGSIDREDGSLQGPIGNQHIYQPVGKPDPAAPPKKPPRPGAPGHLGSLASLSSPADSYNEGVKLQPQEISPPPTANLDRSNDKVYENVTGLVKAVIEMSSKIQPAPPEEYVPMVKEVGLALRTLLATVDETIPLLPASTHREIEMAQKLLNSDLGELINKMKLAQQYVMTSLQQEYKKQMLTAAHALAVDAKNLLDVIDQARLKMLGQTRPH
Chain of Fibroblast growth factor 2 (Homo sapiens) (P09038 whole entry, looked up): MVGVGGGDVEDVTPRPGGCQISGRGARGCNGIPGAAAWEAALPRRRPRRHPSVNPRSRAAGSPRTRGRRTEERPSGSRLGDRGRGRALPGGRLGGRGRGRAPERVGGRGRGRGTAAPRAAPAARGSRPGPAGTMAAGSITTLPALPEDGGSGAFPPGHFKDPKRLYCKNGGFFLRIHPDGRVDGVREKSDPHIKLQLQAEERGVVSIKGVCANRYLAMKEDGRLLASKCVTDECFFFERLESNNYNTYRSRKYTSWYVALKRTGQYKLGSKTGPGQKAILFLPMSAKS
Chain of Follistatin (Homo sapiens) (P19883 whole entry, looked up): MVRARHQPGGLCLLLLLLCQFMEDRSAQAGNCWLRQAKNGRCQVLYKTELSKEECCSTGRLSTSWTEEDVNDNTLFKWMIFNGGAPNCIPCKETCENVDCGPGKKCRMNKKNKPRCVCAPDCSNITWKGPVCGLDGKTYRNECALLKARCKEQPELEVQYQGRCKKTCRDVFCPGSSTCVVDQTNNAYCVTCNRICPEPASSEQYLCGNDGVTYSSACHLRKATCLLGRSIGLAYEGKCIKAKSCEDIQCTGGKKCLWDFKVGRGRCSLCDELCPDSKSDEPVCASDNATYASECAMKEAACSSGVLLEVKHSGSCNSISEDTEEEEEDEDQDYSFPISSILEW

| Compound | composite z-score (Albumin (Bos taurus)) | composite Z-score [1] | composite z-score [2] | composite z-score [3] | composite z-score [4] | composite z-score [5] | composite z-score [6] | composite z-score (Sam68 (KHDRBS1)) | composite z-score [7] | composite z-score [8] | composite z-score [9] | composite z-score [10] | composite z-score [11] | composite z-score [12] | composite z-score [13] | composite z-score [14] | z-score [15] | composite z-score (Lefty1) | composite z-score [16] | z-score [17] |
| --- | --- | --- | --- | --- | --- | --- | --- | --- | --- | --- | --- | --- | --- | --- | --- | --- | --- | --- | --- | --- |
| COc1ccc([Si](C)(C)[C@@H]2[C@@H](CCn3cc([C@H](O)c4ccccc4)nn3)O[C@]3(C(=O)N(Cc4ccc(N5CCOC5=O)cc4)c4ccccc43)[C@H]2C)cc1 | 0.579 | 0.0409 (inactive) | 0.165 | -0.0502 | 0.0584 | 0.617 | 0.664 | 1.09 | 1.03 | 0.853 | 0.551 | 1.06 | -0.0646 | 0.851 | 1.07 | 1.04 | 0.708 | 1.14 | 0.616 | 0.82 (inactive) |
| COC(=O)[C@]1(CCS(=O)(=O)c2ccccc2)N=C(c2ccc(OCCCO)cc2)O[C@@H]1c1ccccc1CN=[N+]=[N-] | -0.453 | -0.139 (inactive) | 0.0357 | 0.062 | 0.416 | 1.95 | 0.472 | 1.29 | -0.0531 | 0.848 | 1.15 | 1.23 | 1.34 | 0.954 | 1.35 | 0.807 | 0.332 | 0.293 | 0.528 | -0.587 (inactive) |
| COCCOC(=O)N1C(=O)[C@@]2(c3ccccc31)[C@H](c1ccc(OCCO)cc1)N1[C@H](c3ccccc3)[C@H](c3ccccc3)OC(=O)[C@H]1[C@@H]2C(=O)Nc1nc2ccccc2s1 | 0.903 | 0.171 (inactive) | -0.0059 | -0.0089 | 0.55 | 2.74 | 0.676 | 1.3 | 0.232 | 1.17 | 1.6 | 1.2 | 0.72 | 0.942 | 1.24 | 1.05 | -2.22 | 0.518 | 0.433 | -2.98 (inactive) |
| C=CC[C@@]1(C(=O)N2CCCCC2)N=C(c2ccc(OCCCO)cc2)O[C@@H]1c1ccccc1 | 0.676 | -0.221 (inactive) | 0.284 | 0.195 | 0.57 | 2.39 | 1.07 | 1.29 | 0.453 | 0.357 | 2.8 | 1.2 | 1.58 | 0.935 | 0.939 | 0.0286 | 1.9 | -0.034 | 1.08 | -0.952 (inactive) |
| C=C[C@@H](COC(C)=O)NS(=O)(=O)c1ccc(Br)cc1 | -0.0541 | 0.486 (inactive) | -0.0728 | -0.0859 | 0.28 | 0.151 | -0.0973 | 0.597 | 0.0699 | 0.205 | 0.188 | 0.374 | 0.0776 | 0.156 | 0.635 | 0.617 | -0.367 | 0.283 | 0.428 | -0.823 (inactive) |
